SW480 rerep – induces DNA re-replication in SW480 colon adenocarcinoma cells; AID 624297; Potency, µM (highest dose often 46.1 µM), for inactives: at the top dose re-replication activation, actives largely listed as activators; SW480 DNA re-replication, Hoechst DNA content imaging, 48 h; actives 1.8% (n = 340,000); note: % of control where 0% means no effect; nearly all actives have a fitted effect of over 55% in size
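Image-based DNA-content assay: after two days of treatment, nuclei were labelled with the DNA dye Hoechst and imaged, and hits were compounds raising the count of nuclei showing high fluorescence intensity.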
MCF10A rereplic – inducers of DNA re-replication in MCF 10A breast cells; Potency, µM (titrated, usually from 46.1 µM), for the others: at the top dose activity, positive = re-replication, actives largely listed as activators; actives 2.9% (n = 350,000); AID 624296; MCF 10A DNA re-replication, Hoechst nuclear intensity, 48 h; note: % of control where 0% means no effect; nearly all actives have a fitted effect of over 50% in size
ELG1 genotoxic – induces genotoxicity in HEK293T cells with luciferase-tagged ELG1. HEK293T ELG1-luciferase reporter, luminescence, 16 h. Potency, µM (highest dose often 46 µM), for the others: at the highest dose activity change, positive = activation, usual class: activators. actives 1.3% (n = 330,000); note: % of control where 0% means no effect; nearly all actives have a fitted effect of over 60% in size
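Step 1: seed 2,000 HEK293T ELG1-luciferase cells per well. Step 2: add compound or DMSO, incubate 16 hr at 37 °C. Step 3: ONE-Glo, 30 min at room temperature, read luminescence.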
A-T KAP1 phos – candidate therapy for ataxia-telangiectasia. actives 0.19% (n = 320,000). Potency, µM (highest dose often 57.5 µM), for inactives: top-dose activation, hits mostly activators. F2112 A-T fibroblasts, KAP-1 phosphorylation AlphaLISA; neocarzinostatin DNA damage 30 min before lysis; note: % of control where 0% means no effect; nearly all actives have a fitted effect of over 45% in size
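ATM-like activity read as KAP-1 phosphorylation via AlphaLISA donor/acceptor antibody pairs after lysis and 6 hr at 25C. Cells were ATM-null patient fibroblasts (F2112, hTERT), dosed 60 min, then exposed to the DSB inducer NCS for 30 min.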
ELG1 repair inh – ELG1-dependent DNA repair inhibition; HEK293T ELG1-luciferase reporter, luminescence, 16 h; DNA damage induced by 5-fluorouridine; Potency, µM (doses to about 46.1 µM), inactives show at the highest dose activity change, negative = inhibition, most hits filed as inhibitors; actives 2.3% (n = 330,000); AID 504467; note: % is set by controls: 0 for no effect and ±100 for the full control effect; nearly all actives have a fitted effect of over 55% in size
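HEK293T cells expressing luciferase-tagged ELG1 (2,000/well) received 5-Fluorouridine plus compound or DMSO for 16 hr at 37 °C. Luciferase was read by ONE-Glo luminescence after 30 min at room temperature.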
p53 reactivation – re-activators of mutant p53. H1299 p53-A138V BP100-luciferase reporter, luminescence, 24 h. Potency, µM (doses to about 92.2 µM), without a hit: at the highest dose activity change, positive = activation, most hits filed as activators. actives 0.063% (n = 320,000). AID 504706; note: % of control where 0% means no effect; nearly all actives have a fitted effect of over 45% in size
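H1299 (p53-null), stable ts p53-A138V + BP100-Luc; 1000 cells/well, Opti-MEM/10% FBS; cpd 4 pt, 1:5; 24 h, 37 deg C, 5% CO2; detection reagent 10 min RT; luminescence.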
Active calls of the source: *; u = inconclusive; x = no result shown. An excerpt weighted towards active compounds, which were near 7.1% of everything screened. Calls come from the whole dose curve; as a rule, active = well fitted curve in the direction sought with a large enough effect; inconclusive = small, poorly fitted or top-dose-only effect, or another doubt; inactive = no such curve, though single readings can be large; an effect the other way counts as inactive or inconclusive. Potency is the fitted concentration of half-maximal effect.

SMILES	SW480 rerep	MCF10A rereplic	ELG1 genotoxic	A-T KAP1 phos	ELG1 repair inh	p53 reactivation
CCCCn1c(=O)[nH]c(=O)c2c1nc(-c1ccc3ccccc3c1)n2CC	-6%	23%	-1%	-3%	u	-2%
CC(C)c1ccc(NC(=O)[C@H](NC(=O)[C@@H]2Cc3ccccc3CN2)c2ccccc2)cc1	u	21µM*	4%	-3%	19%	10%
c1ccc(-c2cn(-c3ccccc3)c3[n+]2CCCS3)cc1	-5%	25%	-15%	8%	21µM*	4%
CC(C)c1ccccc1NS(=O)(=O)c1cccs1	-1%	3%	-12%	14%	-4%	0%
CCN(CC(=O)Nc1ccc(NC(C)=O)cc1)C(=O)/C=C/c1c(C)nn(-c2ccc(F)cc2)c1C	11%	1%	-9%	5%	8.2µM*	-6%
C=C(C(=O)Nc1ccccc1)c1ccc(C)cc1	2%	-6%	0%	21%	1%	8%
COc1ccc(-c2cc(-c3nnc(COC(=O)c4ccncc4)o3)c3ccccc3n2)cc1OC	-3%	u	-17%	-7%	18µM*	-1%
Cc1ccc2c(n1)sc1c(-c3ccccc3)c(C#N)c(N)nc12	7.3µM*	5µM*	1%	8%	u	-11%
CCOc1cc(/C=N/NC(=O)c2ccc(CN3CCOCC3)cc2)ccc1OC	u	-1%	-4%	9%	-8%	-3%
O=[N+]([O-])c1nn(-c2ccccc2)n(O)c1=NC1CCN(Cc2ccccc2)CC1	10µM*	u	-2%	4%	u	11%
CCCCn1c(N)c(N(CC(C)C)C(=O)Cc2ccc3c(c2)OCCO3)c(=O)[nH]c1=O	-7%	1%	0%	-7%	-3%	-1%
O=C(NC(=S)Nc1ccccc1O)c1ccc(-c2ccc(Cl)cc2)o1	14%	16µM*	4%	4%	-2%	-2%
Cc1ccccc1Nc1c(-c2ccc(N3CCOCC3)cc2)nc2cnccn12	15%	u	u	6%	u	10%
COc1cc(C(=S)N2CCOCC2)ccc1OS(=O)(=O)c1ccc(NC(C)=O)cc1	-4%	0%	-2%	7%	12µM*	-5%
Cn1nc(C(F)(F)F)c(/C=N/OC(=O)c2ccccc2Cl)c1SCc1ccccc1Cl	u	23%	-16%	5%	13µM*	-6%
Cc1cccc(NC(=O)CSc2ncnc3nc[nH]c23)c1C	u	23µM*	0%	5%	8%	-3%
CCCOc1c(Br)cc(C2C3=C(CCCC3=O)N(CC)C3=C2C(=O)CCC3)cc1OC	16µM*	u	1%	14%	11%	-4%
CC(=O)Nc1cccc(OCCCNS(=O)(=O)c2ccc(C#N)cc2)c1	20%	-2%	-10%	-2%	-1%	-9%
COc1ccc(-c2cc(-c3ccccc3O)[nH]n2)cc1OC	-22%	u	21µM*	8%	u	u
O=C(O)[C@H](Cc1ccccc1)N1C(=O)c2c(Cl)c(Cl)c(Cl)c(Cl)c2C1=O	1%	1%	-4%	-3%	9%	18%
Cc1ccc2nc3c(cc(C(=O)NCCc4ccccc4)c(=N)n3CCN3CCOCC3)c(=O)n2c1	5.2µM*	18µM*	6%	7%	6%	0%
Cc1ccc(-c2nn(-c3ccccc3)cc2CN(Cc2ccccc2)C(=O)c2ccco2)o1	u	16µM*	-38%	x	18µM*	1%
N[C@H](COP(=O)(O)O)C(=O)O	0%	2%	x	x	x	x
CC(=O)Nc1ccc(C2=NN(Cc3nnc(-c4ccccc4)o3)C(=O)SC2)cc1	12%	1%	-3%	13%	16µM*	-18%
COc1cc(C2=NOC(C(=O)N3CCCCCC3)C2)cc(OC)c1OC (stereo not given)	-9%	-2%	1%	0%	7.3µM*	-9%
SMILES	SW480 rerep	MCF10A rereplic	ELG1 genotoxic	A-T KAP1 phos	ELG1 repair inh	p53 reactivation
Cn1c(N2CCN(c3ccccn3)CC2)nc2c1c(=O)n(Cc1ccc(Cl)cc1)c(=O)n2C	8%	-4%	-24%	8%	16µM*	0%
COc1ccc(CNC(=O)C(C#N)c2nc3ccccc3nc2N2CCCC2)cc1 (stereo not given)	u	12µM*	0%	-3%	5.8µM*	-10%
COc1ccc(C(=O)N(C)Cc2ccccn2)cc1OC1CCN(C(C)C)CC1	-1%	6%	5%	-4%	1%	10%
CN(C)Cc1ccc(CNC(=O)COc2ccc3ccccc3c2)cc1	18%	u	1%	4%	u	5%
CCn1c(SC)nc2c(c1=O)SC(C)C2 (stereo not given)	-17%	21µM*	-2%	-5%	u	2%
Cc1ccc(C(=O)Nc2ccncc2)c(C)c1	-3%	1%	-8%	-12%	-15%	-10%
C/C(=N\NC(=O)c1ccccc1)c1ccccc1F	1%	4%	5.8µM*	0%	u	-5%
CCN(Cc1ccccc1)C(=S)NC(=O)c1ccccc1Br	12µM*	15%	-5%	-5%	-28%	-6%
Cc1ccnc(NS(=O)(=O)c2ccc(NS(=O)(=O)c3cc(Cl)ccc3Cl)cc2)n1	-4%	0%	2%	-9%	u	-1%
COc1ccc(N2CCN(C(=O)CSc3nnc(-c4cc5ccccc5cc4O)n3C)CC2)cc1	-4%	2%	-20%	1%	11µM*	3%
O=C(CCCOc1ccc(Cl)cc1Cl)N/N=C/c1ccccc1O	u	u	0%	19%	u	u
COc1ccc2c(c1)CCc1c(C(=O)NCc3cccnc3)noc1-2	-4%	3%	21µM*	-5%	u	u
Cn1c(N2CCN(c3ccccn3)CC2)nc2c1c(=O)n(Cc1ccccc1Cl)c(=O)n2C	-3%	-5%	x	x	x	x
O=C(O)c1cccc([N+](=O)[O-])c1C(=O)Nc1nc2ccccc2s1	6%	-1%	0%	1%	23%	u
O=c1[nH]c(C2CCN(S(=O)(=O)c3ccc(S(=O)(=O)NC4CC4)cc3)CC2)nc2c1nnn2Cc1cccc(F)c1	u	12%	-1%	4%	13µM*	4%
CCCCNC(=O)C(C#N)c1nc2ccccc2nc1N1CCN(Cc2ccc3c(c2)OCO3)CC1 (stereo not given)	1%	u	x	x	x	x
Cc1nn(C)c(C)c1S(=O)(=O)N1CCC(C(=O)Nc2ccc3c(c2)OCCO3)CC1	3%	0%	18µM*	3%	u	u

Bioassay records from PubChem BioAssay.
